Measured values taken from PubChem BioAssay (Tox21).
“And” between values parts separate entries of the source, which are not always exact repeats. Identical values can stand only once. Results filed as inconclusive are left out. Where a call stands in place of a potency, no number is given. Where a structure was tested more than once in an assay, its records may differ in their call. The source made the active and inactive calls. The call rests on the fitted dose curve.
Potency means the concentration at half of the fitted maximal effect.

Experiment: qHTS assay for small molecule agonists of the p53 signaling pathway - cell viability (AID 651633); further: nearly all actives have a fitted effect of over 30% in size;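 on activity change, negative = cytotoxicity: p53RE-bla HCT reporter cells with a stable beta-lactamase p53 reporter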
Settings: p53RE-bla HCT-116 viability, ATP luminescence, 16 h; series mostly up to 83.3 µM; activity change, negative = cytotoxicity: at the top concentration
From the text: National Center for Advancing Translational Sciences [NCATS]
NIH Chemical Genomics Center [NCGC]
U.S. Environmental Protection Agency [EPA]
National Institutes of Environmental Health Sciences [NIEHS]
National Toxicology Program [NTP]
U.S. Food and Drug Administration [FDA]
p53, a tumor suppressor protein, is activated following cellular insult, including DNA damage and other cellular stresses. The activation of p53 regulates cell fate by inducing DNA repair, cell cycle arrest, apoptosis, or cellular senescence. The activation of p53, therefore, is a good indicator of DNA damage and other cellular stresses. […] The activation of the reporter gene under culture conditions can be detected by fluorescence intensity. This cell line was used to screen the Tox21 compound library in a 1536-well plate format and to identify agonists that activate the p53 signaling pathway.
Tox21 Assay Protocol Summary:
The p53RE-bla cells were dispensed at 4,000 cells/5 ul/well in 1536-well black wall/clear bottom plates using a Multidrop dispenser. After the assay plates were incubated at a 37 C/5% CO2 incubator for 5 hours, 23 nL of compounds dissolved in DMSO, positive controls or DMSO only was transferred to the assay plate by a pin tool. The plates were incubated at 37 C for 16 hours. After 1 uL of LiveBLAzerTM B/G FRET substrate was added using a Flying Reagent Dispenser, the plates were incubated at room temperature for 2 hours, and fluorescence intensity was measured by an Envision plate reader.
For cell viability readout that measures cytotoxicity, 4 ul/well of CellTiter-Glo reagent was added into the assay plates using a Flying Reagent Dispenser. After 30 min incubation at room temperature, the luminescence intensity in the plates was measured using a ViewLux plate reader.
For `COC(=O)c1ccccc1O`, the Potency was “inactive”. With `C[C@@H]1O[C@@H](OC[C@H]2O[C@@H](Oc3c(-c4ccc(O)c(O)c4)oc4cc(O)cc(O)c4c3=O)[C@H](O)[C@@H](O)[C@@H]2O)[C@H](O)[C@H](O)[C@H]1O` the Potency was “inactive”. In the case of `O=C1O[C@H](CO)[C@@H](O)[C@H](O)[C@H]1O`, the Potency was “inactive”. For `CCC(=O)O`, the Potency was “inactive”. With `CCOC(=O)[C@H](CCc1ccccc1)N[C@@H](C)C(=O)N1Cc2ccccc2C[C@H]1C(=O)O` the Potency was “inactive”. With `C=C(C)C(=O)OCCCCCC` the Potency was “inactive”. In the case of `C=C(C)C(=O)OCCC[Si](OC)(OC)OC`, the Potency was “inactive”. With `C/C=C(C)/C=C/C=C(C)C` the “activity change, negative = cytotoxicity” value was -8.21% (inactive). For `CC(=O)Nc1ccc(C(=O)O)cc1`, the Potency was “inactive”. For `O=S(=O)(O)CCS`, the Potency was “inactive”. In the case of `CC(C)n1c(/C=C/[C@@H](O)C[C@@H](O)CC(=O)O)c(-c2ccc(F)cc2)c2ccccc21`, the “activity change, negative = cytotoxicity” value was -20% (inactive). With `Oc1ccc(OCc2ccccc2)cc1` the Potency was “inactive”. For `O=c1c(-c2ccc(O)cc2)coc2cc(O)ccc12`, the “activity change, negative = cytotoxicity” value was -10.2% (inactive). With `CCCCCCCCCCCCN` the Potency was “inactive and 27.3 µM (active)”. In the case of `CCCCOCCOCCOC(=O)CCCCC(=O)OCCOCCOCCCC`, the Potency was “inactive”. In the case of `COC(=O)c1ccc(C(=O)OC)cc1`, the Potency was “inactive”. In the case of `Oc1ccc2ccccc2c1`, the Potency was “inactive”. In the case of `OC[C@@H](O)[C@@H](O)[C@H](O)[C@@H](O)CO`, the Potency was “inactive”. In the case of `CC1Cc2ccccc2N1NC(=O)c1ccc(Cl)c(S(N)(=O)=O)c1` (stereo not given), the Potency was “inactive”. With `NC(=O)/N=N/C(N)=O` the Potency was “inactive”. With `O=C(c1ccc(O)cc1)c1ccc(O)cc1O` the Potency was “inactive”. In the case of `O=C(c1cc(O)c(O)c(O)c1)c1ccc(O)c(O)c1O`, the Potency was 54.3 µM (active). For `CCc1ccccc1O`, the Potency was “inactive”. For `Nc1c(S(=O)(=O)O)cc(Br)c2c1C(=O)c1ccccc1C2=O`, the Potency was “inactive”. For `O=[N+]([O-])c1cc(N(CCO)CCO)ccc1NCCO`, the Potency was “inactive”. In the case of `Cc1cc(=O)[nH]c(C(C)C)n1`, the Potency was “inactive”. With `CC(=O)CCc1ccccc1` the Potency was “inactive”. In the case of `CC1COc2ccccc2N1C(=O)C(Cl)Cl` (stereo not given), the Potency was “inactive”. In the case of `c1ccc2[nH]cnc2c1`, the Potency was “inactive”. For `O=C(O)c1ccc([N+](=O)[O-])cc1`, the Potency was “inactive”. For `CC(C)(N=C=O)c1cccc(C(C)(C)N=C=O)c1`, the Potency was “inactive”. With `CC(C)(CO)COC(=O)C(C)(C)CO` the “activity change, negative = cytotoxicity” value was 0.365% (inactive). With `O=C1N=C(O)CN1/N=C/c1ccc(-c2ccc([N+](=O)[O-])cc2)o1` the Potency was “inactive”. For `NCCNCCNCCNCCN`, the Potency was “inactive”. With `Cn1c([N+](=O)[O-])cnc1COC(N)=O` the Potency was “inactive”. In the case of `O=S(=O)(O)c1cc(S(=O)(=O)O)c2c(N=Nc3ccccc3)c(O)ccc2c1`, the Potency was “inactive”. In the case of `CCOC(=O)/C=C\C(=O)OCC`, the Potency was “inactive”. With `OC[C@@H](O)[C@H](O)[C@H](O)[C@@H](O)CO` the Potency was “inactive”. In the case of `C=C1C2CCC(C2)C1(C)C` (stereo not given), the Potency was “inactive”. With `O=C(O)c1cc(-c2ccccc2)nc2ccccc12` the Potency was “inactive”.
